{
  "source": "PubChem BioAssay (NCI)",
  "note": "This is part of a sample that, as a whole, favours compounds with a hit. Of some 83,000 tested, about 20% had one in any assay.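 Single-concentration screen, 48 h exposure, 96-well plates. Endpoint: percent growth. Below 10 = active.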 Values without a mark were called inactive. Calls of active or inactive are those of the source.",
  "data": [
    {"test_system": "HL-60(TB) leukemia", "experiment": "NCI-60 one-dose screen, 48 h (100 = growth as untreated, 0 = no growth, -100 = all killed)", "conditions": "10 µM unless noted", "values": [
      {"smiles": "COc1ccc(/C=C2\\COc3ccc(-c4ccccc4)cc3C2=O)c(OC)c1", "growth": "56.9%"},
      {"smiles": "CCSC1=NC2C(N(CC)C(=O)N2CC)N1/N=C/C=C/c1ccccc1[N+](=O)[O-]", "note": "(stereo not drawn)", "growth": "-49.4% (active)"},
      {"smiles": "O=C1/C(=C\\c2ccc(Br)cc2)CN(C(=O)c2ccccc2F)C/C1=C\\c1ccc(Br)cc1", "growth": "33.6%"}
    ]}
  ]
}
